The other results are listed elsewhere or left out. No count for the full screen is at hand.

In this assay the target is furin, P09958. As to the kind of experiment: furin cleavage Z-score vs untreated control; higher = more cleavage, active = 3.5 or more, inactive = 1 or less, 8 variable residues between constant flanks. In short, it runs like this:
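The cleavage Z-score is the log read count relative to furin-free reactions, lowess-adjusted and scaled by median absolute deviation. Counts came from sequencing DNA released from bead-bound 8-mer peptide–cDNA fusions after digestion with purified furin for 7.5, 15 or 30 min.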
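Note: purified furin at 1:10 enzyme:substrate in 50 mM HEPES pH 7.5.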

furin, P09958, sequence (P09958 whole entry, the tested form may be a part): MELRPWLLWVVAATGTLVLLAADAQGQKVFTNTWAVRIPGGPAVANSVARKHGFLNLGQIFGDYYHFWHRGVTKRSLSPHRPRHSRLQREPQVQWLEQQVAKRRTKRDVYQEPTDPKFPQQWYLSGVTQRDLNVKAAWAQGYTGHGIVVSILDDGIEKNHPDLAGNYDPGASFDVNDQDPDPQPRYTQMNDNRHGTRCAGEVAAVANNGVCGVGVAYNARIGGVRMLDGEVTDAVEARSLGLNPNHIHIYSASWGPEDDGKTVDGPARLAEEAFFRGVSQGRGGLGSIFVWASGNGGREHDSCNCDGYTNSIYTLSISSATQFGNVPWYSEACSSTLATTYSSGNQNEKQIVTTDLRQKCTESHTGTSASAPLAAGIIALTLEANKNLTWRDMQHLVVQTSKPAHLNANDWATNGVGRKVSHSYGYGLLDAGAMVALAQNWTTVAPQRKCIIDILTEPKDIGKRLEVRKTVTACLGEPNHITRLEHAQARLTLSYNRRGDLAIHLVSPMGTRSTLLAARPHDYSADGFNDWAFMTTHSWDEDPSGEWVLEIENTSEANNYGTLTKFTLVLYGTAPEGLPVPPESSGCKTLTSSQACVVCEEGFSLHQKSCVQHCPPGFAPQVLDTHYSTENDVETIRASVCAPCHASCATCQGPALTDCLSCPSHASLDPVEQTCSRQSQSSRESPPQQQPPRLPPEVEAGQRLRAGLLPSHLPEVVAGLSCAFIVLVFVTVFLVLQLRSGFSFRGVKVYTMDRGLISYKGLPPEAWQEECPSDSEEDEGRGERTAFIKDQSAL

B1: HC935 (peptide)
chain: CAPVCQDHLEAGNASASA
On to B1, for which the “furin cleavage Z-score” value (7.5 min) is -0.428 (inactive), the “furin cleavage Z-score” value (15 min) was -0.153 (inactive) and the “furin cleavage Z-score” value (30 min) is -0.41 (inactive).

B2: HC285 (peptide)
chain: CARDGKLPATAGNASASA
B2: the “furin cleavage Z-score” value was 1.05 (7.5 min), 2.03 (15 min) and 0.856 (inactive) (30 min).

B3: HC64 (peptide)
chain: CATTPCLGSWAGNASASA
Take B3: the “furin cleavage Z-score” value is 0.626 (inactive) (7.5 min), 0.544 (inactive) (15 min) and 0.646 (inactive) (30 min).

B4: HC1087 (peptide)
chain: CAAGYGAGVAAGNASASA
In the case of B4, the “furin cleavage Z-score” value was 1.51 (7.5 min), -1.39 (inactive) (15 min) and -0.133 (inactive) (30 min).

B5: FS-2789 (peptide)
chain: CARRRRGLECAGNASASA
B5: the “furin cleavage Z-score” value is 6.18 (active) (7.5 min), 4.95 (active) (15 min) and 7.29 (active) (30 min).

B6: FS-2081 (peptide)
chain: CARRRRSGADAGNASASA
B6: the “furin cleavage Z-score” value (7.5 min) amounted to 1.69, the “furin cleavage Z-score” value (15 min) was 0.662 (inactive) and the “furin cleavage Z-score” value (30 min) is 0.709 (inactive).

B7: FS-92 (peptide)
chain: CASMPRERRDAGNASASA
B7: the “furin cleavage Z-score” value is, setting by setting: (7.5 min) 10.3 (active); (15 min) 12.9 (active); (30 min) 9.32 (active).

B8: FS-1268 (peptide)
chain: CARRRRERRDAGNASASA
Consider B8, for which the “furin cleavage Z-score” value runs as follows: (7.5 min) 14.1 (active); (15 min) 12.4 (active); (30 min) 10.4 (active).

B9: FS-1922 (peptide)
chain: CARRRRERDDAGNASASA
B9: the “furin cleavage Z-score” value (7.5 min) is 7.16 (active), the “furin cleavage Z-score” value (15 min) is 10.1 (active) and the “furin cleavage Z-score” value (30 min) is 7.38 (active).

B10: HC745 (peptide)
chain: CALLCPAGHAAGNASASA
Turning to B10, the “furin cleavage Z-score” value by setting is: (7.5 min) 0.399 (inactive); (15 min) 0.942 (inactive); (30 min) -0.0279 (inactive).

B11: HC1019 (peptide)
chain: CAYIEQGMMLAGNASASA
As to B11, the “furin cleavage Z-score” value is -1.18 (inactive) (7.5 min), -0.261 (inactive) (15 min) and -0.872 (inactive) (30 min).

B12: HC1898 (peptide)
chain: CATTPCSTSWAGNASASA
On to B12, for which the “furin cleavage Z-score” value by setting is: (7.5 min) 0.261 (inactive); (15 min) 0.66 (inactive); (30 min) -0.516 (inactive).

B13: HC2030 (peptide)
chain: CAVVVCSMSYAGNASASA
Take B13: the “furin cleavage Z-score” value (7.5 min) was 0.0385 (inactive), the “furin cleavage Z-score” value (15 min) is -1.4 (inactive) and the “furin cleavage Z-score” value (30 min) is 0.392 (inactive).

B14: HC29 (peptide)
chain: CAMEECHQHLAGNASASA
B14: the “furin cleavage Z-score” value (7.5 min) was 0.383 (inactive), the “furin cleavage Z-score” value (15 min) was 1.55 and the “furin cleavage Z-score” value (30 min) was 2.41.

B15: HC1213 (peptide)
chain: CAMTTDNLKCAGNASASA
In the case of B15, the “furin cleavage Z-score” value (7.5 min) was -0.575 (inactive), the “furin cleavage Z-score” value (15 min) was -0.0624 (inactive) and the “furin cleavage Z-score” value (30 min) was 0.0584 (inactive).

B16: FS-1317 (peptide)
chain: CADWLRQRRTAGNASASA
As for B16, the “furin cleavage Z-score” value was -0.575 (inactive) (7.5 min), 1.58 (15 min) and 1.74 (30 min).

B17: FS-375 (peptide)
chain: CARRRRERRTAGNASASA
For the sequence B17, the “furin cleavage Z-score” value is 10.4 (active) (7.5 min), 11 (active) (15 min) and 9 (active) (30 min).

B18: FS-95 (peptide)
chain: CASVDRWRRTAGNASASA
For B18, the “furin cleavage Z-score” value was 3.08 (7.5 min), 4.75 (active) (15 min) and 4.05 (active) (30 min).

B19: FS-1784 (peptide)
chain: CARRRRFPFVAGNASASA
On to B19, for which the “furin cleavage Z-score” value reads like this: (7.5 min) 0.483 (inactive); (15 min) 0.473 (inactive); (30 min) 1.3.

B20: FS-2596 (peptide)
chain: CARRRRAVPVAGNASASA
In the case of B20, the “furin cleavage Z-score” value was 0.0891 (inactive) (7.5 min), 0.235 (inactive) (15 min) and 1.42 (30 min).

B21: FS-2786 (peptide)
chain: CARRRRFVPVAGNASASA
With B21, the “furin cleavage Z-score” value reads like this: (7.5 min) 2.12; (15 min) 4.63 (active); (30 min) 5.2 (active).

B22: HC724 (peptide)
chain: CASSDLYLVTAGNASASA
Turning to B22, the “furin cleavage Z-score” value (7.5 min) is -0.584 (inactive), the “furin cleavage Z-score” value (15 min) is -0.169 (inactive) and the “furin cleavage Z-score” value (30 min) was -0.884 (inactive).

B23: FS-584 (peptide)
chain: CACSHRERRDAGNASASA
B23: the “furin cleavage Z-score” value reads like this: (7.5 min) 6.92 (active); (15 min) 7.04 (active); (30 min) 8.38 (active).

B24: HC422 (peptide)
chain: CAGAPTYSWGAGNASASA
In the case of B24, the “furin cleavage Z-score” value is -0.832 (inactive) (7.5 min), -0.574 (inactive) (15 min) and -0.69 (inactive) (30 min).

B25: HC2468 (peptide)
chain: CAWTPCSAHLAGNASASA
As for B25, the “furin cleavage Z-score” value reads like this: (7.5 min) -0.238 (inactive); (15 min) 0.336 (inactive); (30 min) -1.23 (inactive).

B26: HC1737 (peptide)
chain: CAMEECSSHLAGNASASA
As to B26, the “furin cleavage Z-score” value reads like this: (7.5 min) -0.244 (inactive); (15 min) 0.0684 (inactive); (30 min) 0.567 (inactive).

B27: HC2520 (peptide)
chain: CASTCCSAHLAGNASASA
B27: the “furin cleavage Z-score” value is, setting by setting: (7.5 min) -0.141 (inactive); (15 min) 0.556 (inactive); (30 min) -0.184 (inactive).

B28: FS-1482 (peptide)
chain: CARRRRFSRTAGNASASA
Turning to B28, the “furin cleavage Z-score” value is 12.1 (active) (7.5 min), 11.9 (active) (15 min) and 9.62 (active) (30 min).

B29: FS-2127 (peptide)
chain: CARACRLVHDAGNASASA
For B29, the “furin cleavage Z-score” value runs as follows: (7.5 min) -0.975 (inactive); (15 min) -0.538 (inactive); (30 min) -0.874 (inactive).

B30: FS-2375 (peptide)
chain: CARRRRNVHDAGNASASA
Consider B30, for which the “furin cleavage Z-score” value is, setting by setting: (7.5 min) 4.94 (active); (15 min) 5.47 (active); (30 min) 4.66 (active).

B31: FS-2077 (peptide)
chain: CARRRREYWQAGNASASA
For B31, the “furin cleavage Z-score” value was 1.57 (7.5 min), 2.17 (15 min) and 5.41 (active) (30 min).

B32: FS-2452 (peptide)
chain: CARRRREAPKAGNASASA
As for B32, the “furin cleavage Z-score” value (7.5 min) was 10.9 (active), the “furin cleavage Z-score” value (15 min) was 12.3 (active) and the “furin cleavage Z-score” value (30 min) was 8.72 (active).

B33: FS-3167 (peptide)
chain: CARRRRLLQQAGNASASA
Turning to B33, the “furin cleavage Z-score” value was -0.397 (inactive) (7.5 min), -0.514 (inactive) (15 min) and -0.168 (inactive) (30 min).

B34: HC267 (peptide)
chain: CAVYEAADAIAGNASASA
With B34, the “furin cleavage Z-score” value (7.5 min) is -0.0143 (inactive), the “furin cleavage Z-score” value (15 min) was -0.395 (inactive) and the “furin cleavage Z-score” value (30 min) is -0.118 (inactive).

B35: HC1477 (peptide)
chain: CATPMGFSYDAGNASASA
As for B35, the “furin cleavage Z-score” value is, setting by setting: (7.5 min) -1.01 (inactive); (15 min) -0.454 (inactive); (30 min) -1.57 (inactive).

B36: FS-1566 (peptide)
chain: CARRRRFERAAGNASASA
B36: the “furin cleavage Z-score” value reads like this: (7.5 min) 10.7 (active); (15 min) 10.7 (active); (30 min) 8.07 (active).

B37: FS-2373 (peptide)
chain: CARRRREGGAAGNASASA
As for B37, the “furin cleavage Z-score” value reads like this: (7.5 min) -0.0204 (inactive); (15 min) 0.649 (inactive); (30 min) 0.0983 (inactive).

B38: FS-197 (peptide)
chain: CASSVRPAREAGNASASA
Consider B38, for which the “furin cleavage Z-score” value (7.5 min) was 5.98 (active), the “furin cleavage Z-score” value (15 min) is 7.51 (active) and the “furin cleavage Z-score” value (30 min) is 5.17 (active).

B39: FS-1210 (peptide)
chain: CAHPLRPAREAGNASASA
As for B39, the “furin cleavage Z-score” value was 5.83 (active) (7.5 min), 7.36 (active) (15 min) and 6.09 (active) (30 min).

B40: HC2043 (peptide)
chain: CAVVCCSASYAGNASASA
In the case of B40, the “furin cleavage Z-score” value was 0.0516 (inactive) (7.5 min), 0.0797 (inactive) (15 min) and 0.0526 (inactive) (30 min).

B41: FS-2391 (peptide)
chain: CALEKRSVGCAGNASASA
Turning to B41, the “furin cleavage Z-score” value (7.5 min) was -0.325 (inactive), the “furin cleavage Z-score” value (15 min) is -2.06 (inactive) and the “furin cleavage Z-score” value (30 min) was -0.0695 (inactive).

B42: FS-1639 (peptide)
chain: CALEKRQKRDAGNASASA
Consider B42, for which the “furin cleavage Z-score” value by setting is: (7.5 min) 14.8 (active); (15 min) 13.5 (active); (30 min) 11.4 (active).

B43: FS-946 (peptide)
chain: CANPARDDRSAGNASASA
Take B43: the “furin cleavage Z-score” value is 1.25 (7.5 min), 0.0847 (inactive) (15 min) and -1.86 (inactive) (30 min).

B44: HC1082 (peptide)
chain: CAGLGKVLIDAGNASASA
As for B44, the “furin cleavage Z-score” value by setting is: (7.5 min) -0.199 (inactive); (15 min) -0.846 (inactive); (30 min) -0.271 (inactive).

B45: FS-1000 (peptide)
chain: CAGLRRQKRDAGNASASA
As for B45, the “furin cleavage Z-score” value is 12.6 (active) (7.5 min), 12.8 (active) (15 min) and 9.7 (active) (30 min).

B46: FS-926 (peptide)
chain: CAELGRPARDAGNASASA
Consider B46, for which the “furin cleavage Z-score” value is, setting by setting: (7.5 min) 0.0348 (inactive); (15 min) -0.0349 (inactive); (30 min) -0.833 (inactive).

B47: FS-278 (peptide)
chain: CANPARVCRDAGNASASA
B47: the “furin cleavage Z-score” value was 6.13 (active) (7.5 min), 5.66 (active) (15 min) and 4.1 (active) (30 min).

B48: HC642 (peptide)
chain: CAGLRDLAVAAGNASASA
Consider B48, for which the “furin cleavage Z-score” value is 1.12 (7.5 min), -0.299 (inactive) (15 min) and -1.6 (inactive) (30 min).

B49: FS-463 (peptide)
chain: CAMSARRARDAGNASASA
B49: the “furin cleavage Z-score” value by setting is: (7.5 min) 9.65 (active); (15 min) 10.9 (active); (30 min) 7.88 (active).

Values taken from the supplement of paper PMC3545927.
